Source: PubChem
Shown are actives, neighbours in structure and some others; about 1.2% of the full set was active somewhere.
gsp agonist – gsp mutant agonism; gsp mutant cells, cAMP HTRF, 30 min; Potency, µM (titrated, usually from 76.9 µM), for inactives: top-dose activation (cAMP increase), actives largely listed as activators; actives 0.13% (n = 340,000); active = well fitted activation curve with a large enough effect; inconclusive = small, poorly fitted or top-dose-only effect, or another doubt; inactive = no such curve, though single readings can be large or run the other way; cell line not stated here;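 note: phosphodiesterase inhibitor Ro 20-1724 added with compounds to block cAMP breakdown; potency is the fitted concentration of half-maximal effect; nearly all actives have a fitted effect of over 60% in size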
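Cells stably selected in G418 were plated at 2000/well, grown 16-24 hr, then given compounds in DMSO with the PDE inhibitor […] (300 uM solution added) for 30 min at 37C; cAMP was read by HTRF.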
CCT modulator – changes cytosolic chaperonin activity. purified chaperonin ATPase assay, HTRF ADP detection, 30 min. activity change, % (test concentration not listed), hits read low. actives 0.3% (n = 360,000). AID 651819; in the data active = activity change below about -30%; note: % is set by controls: 0 for no effect and ±100 for the full control effect
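TRiC (40 or 20 nM final, by batch activity) in 30 mM Tris pH 7.4, 100 mM KCl, 5 mM MgCl2, 1 mM DTT was treated with compound at 76 uM single dose, then 10 uM ATP, 30 min at 37 °C. ADP was read by HTRF Transcreener.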
TSHR antagonist – blocks TSH signaling through the human TSH receptor. P16473. TSHR-expressing cells, TSH-stimulated cAMP HTRF, 2 h; stronger effect = lower value. activity change, negative = inhibition, % at 11.5 µM. actives 0.2% (n = 330,000). AID 504810;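 active = activity change below a set negative limit, meaning inhibition stronger than a set level, cut at about -70% in these data; inconclusive = activity change between two set negative limits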; note: % is set by controls: 0 for no effect and ±100 for the full control effect
Target sequence (P16473 whole entry, looked up): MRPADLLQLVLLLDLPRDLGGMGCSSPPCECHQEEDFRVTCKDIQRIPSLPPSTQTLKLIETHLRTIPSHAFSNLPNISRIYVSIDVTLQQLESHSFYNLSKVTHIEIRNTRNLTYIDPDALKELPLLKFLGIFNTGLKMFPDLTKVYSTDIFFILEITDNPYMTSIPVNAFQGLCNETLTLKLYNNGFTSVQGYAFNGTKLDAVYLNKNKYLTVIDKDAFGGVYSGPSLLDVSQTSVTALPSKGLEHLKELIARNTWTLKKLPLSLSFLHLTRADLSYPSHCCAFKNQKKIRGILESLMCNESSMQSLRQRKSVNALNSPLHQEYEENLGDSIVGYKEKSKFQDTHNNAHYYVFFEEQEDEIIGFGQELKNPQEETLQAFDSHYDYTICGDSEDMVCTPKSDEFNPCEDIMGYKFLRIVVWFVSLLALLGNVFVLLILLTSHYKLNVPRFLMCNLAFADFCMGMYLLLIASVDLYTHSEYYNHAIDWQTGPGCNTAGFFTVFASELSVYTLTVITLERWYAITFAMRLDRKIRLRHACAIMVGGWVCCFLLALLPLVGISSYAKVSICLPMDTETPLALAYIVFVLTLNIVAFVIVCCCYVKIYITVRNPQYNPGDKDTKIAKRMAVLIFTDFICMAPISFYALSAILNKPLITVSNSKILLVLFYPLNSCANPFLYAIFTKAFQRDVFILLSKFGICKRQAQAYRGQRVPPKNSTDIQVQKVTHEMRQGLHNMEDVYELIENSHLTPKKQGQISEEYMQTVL
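Freshly harvested TSHR cells receive pin-tooled compound, then EC80 TSH at 4nM final. After 2 hours at 37 deg C, antibody in lysis buffer and cAMP-d2 are added; 30 minutes at ambient temperature precede the HTRF read.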
MmCpn inh – M. maripaludis TRiC chaperonin inhibition. purified Mm-Cpn ATPase, ADP Transcreener TR-FRET. Potency, µM (doses to about 76.9 µM), inactives show top-dose activity, negative = inhibition, hits mostly inhibitors. actives 0.031% (n = 330,000); active = well fitted inhibition curve with a large enough effect; inconclusive = small, poorly fitted or top-dose-only effect; note: potency is the fitted concentration of half-maximal effect; % is set by controls: 0 for no effect and ±100 for the full control effect; nearly all actives have a fitted effect of over 80% in size
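Compound-treated chaperonin, 25 nM final, turns over 10 uM ATP at 37°C for 30 min following a 10 min preincubation; ADP generated competes with ADP-d2 for Eu-cryptate antibody, lowering FRET.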
gsp antagonist – antagonists of gsp mutant (McCune-Albright syndrome); gsp-mutant cells, cAMP HTRF, 30 min; Potency, µM (highest dose often 76.9 µM), for inactives: at the highest dose activity change, negative = inhibition, hits mostly inhibitors; actives 0.4% (n = 340,000); AID 624288; calls by dose curve; cell line not stated here;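 note: intracellular cAMP measured with PDE inhibitor Ro 20-1724 present during compound exposure; potency is the fitted concentration of half-maximal effect; % is set by controls: 0 for no effect and ±100 for the full control effect; nearly all actives have a fitted effect of over 65% in size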
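HTRF cAMP measurement after 30 min RT detection following 30 min, 37C compound treatment alongside […] (added as 300 uM solution) in G418-selected cells seeded at 2000/well and grown 16–24 h.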
uPA surface inh – inhibitors of cell surface uPA generation. cell surface uPA generation assay, qHTS. Potency, µM (titrated, usually from 38.3 µM), for the others: at the highest dose activity change, negative = inhibition, actives largely listed as inhibitors. actives 0.31% (n = 330,000). AID 540303; active = well fitted inhibition curve with a large enough effect; inconclusive = small, poorly fitted or top-dose-only effect; inactive = no such curve, though single readings can be large or run the other way; tested in mouse RAW 264.7 cells; note: potency is the fitted concentration of half-maximal effect; % is set by controls: 0 for no effect and ±100 for the full control effect; nearly all actives have a fitted effect of over 55% in size
The depositor's hits bear a star; ? = inconclusive; · = not tested or not shown; [ ] = remark or other dose.

SMILES	gsp agonist	CCT modulator	TSHR antagonist	MmCpn inh	gsp antagonist	uPA surface inh
C/C(=N\NC(=O)c1nnn(-c2nonc2N)c1CN(C)c1ccccc1)c1ccc(O)cc1	-18%	-3	-1	5%	-30%	4%
S=c1[nH]cc(Oc2ccc(Cl)cc2Cl)c(=S)[nH]1	20µM*	-1	·	·	-4%	-2%
Nc1ccc(C#Cc2ccc3c(=O)c4ccccc4oc3c2)cc1	28%	-2	2	-1%	8%	1.3µM*
Cc1ccc(OCCN2C(=O)C(=O)c3cc(C)ccc32)cc1	-3%	2	8	2%	1%	?
O=C(O)CC1S/C(=N/N=C2CCCCC2)N(c2ccccc2)C1=O (centres undefined)	6%	1	1	2%	10%	1%
O=S(=O)(c1ccc(Br)s1)N1CCCCC1	-2%	-1	-7	0%	5%	21%
CC(C)NC(=O)N(Cc1ccc(Cl)cc1)Cc1cccs1	-18%	1	-5	-4%	-14%	-13%
FC(F)Oc1ccc(NC(=S)NN2CCOCC2)cc1	8%	-2	-5	1%	11%	-1%
Cc1cc(OCCSc2nnc(-c3cccs3)n2C)ccc1Cl	1%	2	-32	-22%	35µM*	-7%
O=C1c2ccccc2S(=O)(=O)N1Cc1cccc(S(=O)(=O)N2CCOCC2)c1	1%	2	-4	-1%	3%	8%
CCOc1c2ccc(C(=O)NCc3ccc(OC(F)(F)F)cc3)cc2nn1CC	0%	-59*	5	0%	-6%	10%
CCC(C)Sc1cccc(-c2nc3ccc(C)cn3c2NCc2ccccc2)c1 (centres undefined)	·	0	-79*	-5%	?	?
COc1ccc(CNC(=O)Cn2cnc3c(=O)n(C)c(=O)n(C)c32)cc1	18µM*	0	15	1%	6%	·
O=c1[nH]c2cc(Cl)ccc2n(CCNc2ncc(C(F)(F)F)cc2Cl)c1=O	-13%	-67*	-7	0%	6%	4%
O=C(O)CCN1C(=O)c2ccc(NC(=O)CSCc3ccccc3)cc2C1=O	-22%	-1	7	0%	3%	-2%
Cc1cccc(C2=NN(c3ccccc3)[C@@H](C(=O)N3CCOC3=O)[C@@H]2c2ccc(F)cc2)c1	·	0	54	32µM*	-17%	8%
O=C1C=C(CCc2ccccc2)CCC1	3%	-1	·	·	·	·
O=C(Nc1nc2ccccc2s1)Nc1ccc([N+](=O)[O-])cc1Cl	·	·	-6	0%	·	·
CCCN1CCN(CCCNC(=O)c2cc3c(s2)-c2c(C)cccc2OC3)CC1	?	1	3	?	-13%	?
COCCN(C(=O)CSc1nc2ccc(Cl)cc2[nH]1)c1c(N)n(Cc2ccccc2)c(=O)[nH]c1=O	2%	-3	-7	-9%	4%	12%
Cn1c(SCC(=O)NCC2CCCO2)nnc1-c1ccc(S(=O)(=O)N2CCCC2)cc1 (centres undefined)	18%	-3	-2	1%	-2%	8%
COc1ccc(CC(=O)NNC(=O)COc2ccc3ccccc3c2)cc1	8%	0	-2	40µM*	-18%	10%
COc1ccc(-c2cc3c(=O)n(CC(=O)NCc4cccnc4)nc(C)n3n2)cc1	13%	0	-139*	1%	-2%	-1%
O=C(CN1C(=O)NC2(CCCc3ccccc32)C1=O)Nc1ccccc1OC(F)F (centres undefined)	18%	0	-11	-4%	14%	8%
COc1ccc(-c2nc3ccccc3s2)cc1	12%	1	-11	-2%	-6%	3.5µM*
SMILES	gsp agonist	CCT modulator	TSHR antagonist	MmCpn inh	gsp antagonist	uPA surface inh
O=C(Nc1nnc(C2CC2)o1)c1ccc(S(=O)(=O)N2CCc3ccccc3C2)cc1	-51%	0	-13	1%	-6%	-15%
COc1ccccc1NS(=O)(=O)c1cc(C)ccc1C	-21%	1	-12	1%	6.3µM*	3%
COC(=O)c1ccccc1OCCCN(C)C	27%	-1	7	0%	8%	3%
COc1ccc(C(=O)C2CCCN(C(=O)C3CCOCC3)C2)cc1OC (centres undefined)	-18%	-26	-5	?	-5%	-13%
O=C(O)c1ccc(NCc2cccnc2)c([N+](=O)[O-])c1	-24%	-53*	-11	-3%	4%	-10%
Cc1ccc(CSc2ccc3nnc(-c4cccnc4)n3n2)cc1	3%[15.4 µM]	2	12	-2%	-6%	-11%
O=C(c1ccc(CSc2nc3ccncc3[nH]2)cc1)N1CCN(c2cccc(Cl)c2)CC1	?	0	-7	2%	35µM*	?
COc1cc(OC)c(C(=O)C=Cc2ccc(OC)c(OC)c2)c(OC)c1	7%	-1	·	·	-9%	-13%
NS(=O)(=O)c1ccc(Oc2ccc(S(N)(=O)=O)cc2)cc1	9%	0	-4	2%	-1%	4%
Cc1ccc(C)c(S(=O)(=O)C(C#N)c2nc3ccccc3nc2N2CCOCC2)c1 (centres undefined)	22%	1	-3	3%	25µM*	-2%
COc1cccc(NC(=S)N(CCc2nc3cc(C)c(C)cc3[nH]2)Cc2cccnc2)c1	14%	-1	18	-10%	-4%	-9%
COc1ccc(Cl)cc1NC(=O)Cn1nnc(C(=O)NCCc2ccc(OC)c(OC)c2)c1N	-37%	1	-9	-1%	-2%	-2%
COc1ccc(S(=O)(=O)Nc2ccccc2C(=O)Nc2nc(-c3ccc(F)cc3)cs2)cc1OC	-6%[15.4 µM]	-2	-88*	-14%	35µM*	-2%
C(=N\Nc1nc2ccccc2[nH]1)/c1ccccn1	-11%	0	-6	1%	2%	?
Cc1nc(SCC(=O)NCC2CCCO2)c2c3c(sc2n1)CCC3 (centres undefined)	?	0	-6	-2%	0%	-16%
O=C(O)CCNc1ccc(NCCC(=O)O)c2c1C(=O)c1ccccc1C2=O	?	0	-30	45µM*	?	-4%
O=[N+]([O-])c1cc(-c2nc3nc4ccccc4nc3n2CCc2ccccc2)cc([N+](=O)[O-])c1	-1%[15.4 µM]	-2	4	?	35µM*	1%
Cc1nc(-c2cccc(-c3noc(C)n3)c2)no1	27%	-44*	11	2%	-1%	·
COc1ccc(Cn2nnnc2C(C(C)C)N2CCN(c3ccccc3OC)CC2)cc1 (centres undefined)	?	-1	-86*	2%	-7%	-7%
